The whole screen tested about 59,000 compounds, of which about 6,200 (11%) were called active. Another 9% or so got no clear call; they are omitted. Cut-off read from the data, not from the text of the source: active = max dye-equivalent concentration above about 10 nM; inconclusive = mostly about 1.1 nM to 9.6 nM; inactive = weaker than that. The entries come from a sample that favours actives as a whole.
Assay: qHTS Assay for Spectroscopic Profiling in 4-MU Spectral Region
Conditions: compound autofluorescence, 340/450 nm, 4-MU equivalents; stronger effect = higher value
How it was run: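 Compounds in 100 mM Tris, pH 8.0, incubated 15 min at room temperature, then fluorescence read at 340 nm excitation/450 nm emission. Signal converted to 4-MU dye-equivalent concentration using an on-plate six-point 4-MU standard curve.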

Structure (SMILES)	max dye-equivalent concentration
CC12CCC(C(=O)N3CCN(c4ncccn4)CC3)(c3nc4ccccc4nc31)C2(C)C (centres undefined)	inactive
N#Cc1c2c(c(-c3ccccc3)[nH]c1=O)CCCC2	16 nM (active)
O=C1c2ccccc2C(O)N1Cc1ccccc1 (centres undefined)	25 nM (active)
O=C(CN1C(=O)NC2(CCCCC2)C1=O)NCCC1=CCCCC1	inactive
COC(=O)C1(S(=O)(=O)C2(C(=O)OC)CCCC2)CCCC1	inactive
N#Cc1ccc(CN2CCCC3(CCN(C(=O)c4ccco4)CC3)C2)cc1	inactive
CC(=O)Nc1cccc(Oc2cc(C#N)c(C#N)cc2N2CCOCC2)c1	inactive
CC(c1nnc(SCC(=O)Nc2sccc2C#N)n1-c1ccc(Cl)cc1)N(C)C (centres undefined)	inactive
O=C(c1ccccc1-c1ccccc1)N1CCOCC1	inactive
O=c1[nH]c(-c2ccccc2)c(-c2ccccc2)[nH]1	18 nM (active)
CCOc1cc(-c2noc(CCC(=O)N3CCOCC3)n2)ccc1OC	inactive
O=C(Oc1ccc2c(c1)CN(Cc1ccccc1)CO2)c1ccccc1	inactive
COC(=O)[C@@H]1[C@H]2C[C@H]3c4[nH]c5cc(OC)ccc5c4CCN3C[C@@H]2C[C@@H](OC(=O)c2cc(OC)c(OC)c(OC)c2)[C@@H]1OC	inactive
CC(=O)N1CCN(C(=O)Nc2cccc(C(F)(F)F)c2)CC1	inactive
O=c1[nH]c(=O)n(Cc2ccco2)c2c1C(C(F)(F)F)(C(F)(F)F)N=C(c1ccco1)N2	18 nM (active)
CC(Sc1nc2ccccc2c(=O)n1Cc1ccco1)C(=O)c1ccccc1 (centres undefined)	inactive
COc1ccccc1CNc1nc(-c2c(C)noc2C)nc2ccccc12	inactive
CNC(=O)c1cc2c(ccc3ccccc32)oc1=N	9900 nM (active)
CC1(C)CC(=O)c2cc(OCC(=O)NCC3CCCO3)ccc2O1 (centres undefined)	1700 nM (active)
Cc1c(S(=O)(=O)O)ccc(N=Nc2c(O)c(C(=O)O)cc3ccccc23)c1Cl	11 nM (active)
COc1ccccc1-c1c(C)nn2c(C)c(C(C)=O)cnc12	inactive
CC(=O)Nc1cccc(-c2cnc3ccccc3n2)c1	inactive
Cc1nonc1OCCn1nnnc1N	inactive
CN(C)c1ccnc2sc3c(=O)n(Cc4ccccc4)cnc3c12	28 nM (active)
O=C1CC(c2cccc(F)c2)C2=C(CCCC2=O)N1 (centres undefined)	inactive
Cc1cc(NC(=O)c2cnn3cccnc23)n(-c2ccccc2)n1	inactive
CC(C)(C)n1nnnc1C(c1cccs1)N(Cc1cccnc1)CC1CCCO1 (centres undefined)	inactive
O=C(CS(=O)(=O)Cc1ccccc1)NCC1CCCO1 (centres undefined)	inactive
COc1ccccc1CNc1ncnc2ccc(-c3ccc4c(c3)OCO4)cc12	inactive
